Measured values published in publication PMC5540273 (PLoS ONE, 2017).

Key:
Details in all cases: concentration: 1 μM, replicates: in singlicate; n = 1
AAK1 = tested on: AAK1
ABL1-nonphosphorylated = tested on: ABL1-nonphosphorylated
ABL1-phosphorylated = tested on: ABL1-phosphorylated
ABL2 = tested on: ABL2
ACVR1B = tested on: ACVR1B
ACVR1 = tested on: ACVR1
ACVR2A = tested on: ACVR2A
ACVR2B = tested on: ACVR2B
ACVRL1 = tested on: ACVRL1
ADCK3 = tested on: T1, ADCK3
T1 construct: gene CABC1

ADCK4 = tested on: ADCK4
AKT1 = tested on: AKT1
AKT2 = tested on: AKT2
AKT3 = tested on: AKT3
ALK = tested on: ALK
AMPK-alpha1 = tested on: T2, AMPK-alpha1
T2 construct: gene PRKAA1
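Note: KINOMEscan kinase panel screen.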

SMILES | %Inh (AAK1) [%] | %Inh (ABL1-nonphosphorylated) [%] | %Inh (ABL1-phosphorylated) [%] | %Inh (ABL2) [%] | %Inh (ACVR1B) [%] | %Inh (ACVR1) [%] | %Inh (ACVR2A) [%] | %Inh (ACVR2B) [%] | %Inh (ACVRL1) [%] | %Inh (ADCK3) [%] | %Inh (ADCK4) [%] | %Inh (AKT1) [%] | %Inh (AKT2) [%] | %Inh (AKT3) [%] | %Inh (ALK) [%] | %Inh (AMPK-alpha1) [%]
Nc1nccc(-c2c(-c3ccc(F)cc3)ncn2C2CCN(CC(F)(F)F)CC2)n1 [SB-236560] | 5 | 46 | 0 | 0 | 0 | 19 | 0 | 0 | 0 | 0 | 47 | 0 | 0 | 0 | 29 | 0
COc1ccc(S(=O)(=O)NC2CCN(c3cc(C)nc(Nc4cccc(C#N)c4)n3)CC2)cc1.O=C(O)C(F)(F)F [GSK1653539] | 0 | 0 | 0 | 1 | 0 | 0 | 0 | 0 | 0 | 20 | 35 | 0 | 0 | 0 | 5 | 0
CSc1ccc(-c2cc3ncnc(SCC(=O)O)c3s2)cc1 | 0 | 0 | 0 | 0 | 0 | 0 | 0 | 0 | 0 | 0 | 0 | 0 | 0 | 0 | 0 | 14
CN1c2ccc(CNc3ccc(F)cc3)cc2-c2c(cnn2C)S1(=O)=O | 0 | 21 | 0 | 0 | 0 | 0 | 1 | 0 | 0 | 2 | 5 | 0 | 0 | 0 | 8 | 0
CN(C(=O)c1ccc(-c2cc(-c3c[nH]nc3-c3ccccn3)ccn2)cc1)C1CCOCC1 [GW810083] | 0 | 57 | 0 | 0 | 52 | 0 | 0 | 2 | 0 | 1 | 24 | 0 | 0 | 0 | 17 | 0
Cc1ccc(NC(=O)c2ccnc(N3CCN(C)CC3)c2)cc1-c1ccc(C(=O)NCC2CC2)cc1 [GW775604] | 0 | 45 | 0 | 0 | 0 | 0 | 16 | 0 | 0 | 1 | 0 | 0 | 0 | 6 | 0 | 0
CN(C1=C(c2ccccc2)C(=O)NC1=O)c1ccccc1 [SB-334860] | 7 | 0 | 0 | 0 | 0 | 1 | 0 | 4 | 0 | 12 | 15 | 0 | 23 | 0 | 0 | 0
O=c1cc(N2CCOCC2)nc2n(Cc3cccc4ccccc34)ccn12 [GSK2333389] | 0 | 0 | 0 | 17 | 0 | 0 | 9 | 0 | 0 | 6 | 0 | 0 | 20 | 0 | 2 | 0
Cl.Oc1cccc(Nc2ccnc3cc(-c4ccncc4)ccc23)c1 [GW494601] | 42 | 100 | 99.9 | 99.4 | 67 | 99.8 | 97.2 | 95 | 81 | 1 | 68 | 0 | 0 | 0 | 47 | 0
Fc1ccc(-c2nn3c(OCC(F)(F)F)cccc3c2-c2ccncc2)cc1 [GW514784] | 0 | 0 | 0 | 5 | 61 | 13 | 0 | 0 | 0 | 18 | 46 | 0 | 0 | 0 | 0 | 0
O=C1NC(=O)C(N2CCc3ccccc32)=C1c1cccc(Cl)c1 [SB-408010] | 2 | 33 | 0 | 10 | 14 | 0 | 0 | 7 | 13 | 17 | 0 | 5 | 0 | 5 | 0 | 0
NCC(NC(=O)c1cc(-c2cn[nH]c2)c(-c2ccnc3[nH]ccc23)s1)c1ccccc1.O=C(O)C(F)(F)F.O=C(O)C(F)(F)F (centres unmarked) [GSK1325775] | 86 | 1 | 0 | 0 | 0 | 52 | 15 | 0 | 0 | 52 | 58 | 66 | 23 | 83 | 38 | 17
O=C(NCCNc1ccnc(Nc2ccc(F)cc2)n1)Nc1ccccc1F [GSK1379880] | 0 | 0 | 0 | 24 | 0 | 0 | 0 | 0 | 0 | 0 | 19 | 0 | 0 | 0 | 25 | 0
Fc1ccc(-c2ncn(CCCN3CCOCC3)c2-c2ccccn2)cc1 [SB-211742] | 0 | 39 | 12 | 7 | 1 | 0 | 0 | 19 | 0 | 3 | 6 | 15 | 4 | 0 | 19 | 10
O=C(Nc1cccc(-c2nn3ncccc3c2-c2ccnc(Nc3cccc(C(F)(F)F)c3)n2)c1)c1c(F)cccc1F [GSK299495] | 2 | 18 | 9 | 35 | 0 | 9 | 0 | 0 | 0 | 1 | 28 | 0 | 1 | 0 | 22 | 0
Cc1c(Cn2c(C)nn3c(=O)cc(N4CCOC(C)C4)nc23)cccc1C(F)(F)F (centres unmarked) [GSK2344444] | 0 | 0 | 0 | 11 | 0 | 0 | 22 | 0 | 5 | 3 | 0 | 0 | 6 | 0 | 0 | 0
COc1cc2ncn(-c3cc(OCc4sccc4Cl)c(C(N)=O)s3)c2cc1OC [GSK448459] | 42 | 0 | 3 | 17 | 0 | 18 | 0 | 0 | 0 | 0 | 39 | 0 | 1 | 0 | 21 | 0
CCCCCc1nc2c(N)ncnc2n1CCCCC [SKF-97255] | 6 | 31 | 30 | 0 | 26 | 0 | 0 | 0 | 13 | 1 | 0 | 0 | 0 | 0 | 0 | 3
CC(C)Oc1ccc2c(-c3ccnc(Nc4ccc(N5CCN(C)CC5)cc4)n3)cnn2n1 [GW696155] | 90 | 39 | 53 | 14 | 0 | 69 | 0 | 0 | 0 | 20 | 83 | 0 | 0 | 0 | 42 | 41
Cc1nnc(-c2ccc3ncc(-c4ccc(S(C)=O)cc4)n3c2)o1 (centres unmarked) | 41 | 44 | 6 | 7 | 0 | 0 | 0 | 0 | 0 | 0 | 18 | 3 | 15 | 2 | 40 | 1
Cc1cn2c(=O)cc(N3CCOCC3)nc2n1Cc1cccc(Cl)c1Cl [GSK2334006] | 14 | 73 | 63 | 41 | 9 | 18 | 8 | 23 | 0 | 7 | 17 | 0 | 26 | 26 | 6 | 29
O=C(c1ccc(-c2cc(-c3c[nH]nc3-c3ccccn3)ccn2)cc1)N1CCOCC1 [GW812171] | 0 | 36 | 29 | 2 | 76 | 0 | 0 | 0 | 0 | 0 | 0 | 5 | 0 | 0 | 5 | 19
NS(=O)(=O)CCc1cccc(Nc2nccc(-c3c(-c4cccc(NC(=O)c5c(F)cccc5F)c4)nn4ccccc34)n2)c1 [GSK336735] | 0 | 95.3 | 16 | 78 | 7 | 0 | 0 | 37 | 0 | 9 | 42 | 0 | 16 | 0 | 24 | 20
